# Assay results published in PubChem BioAssay (NCATS).
# Inconclusive results are not listed. A call without a number means that no potency is given here. Calls of active or inactive are those of the source. The call rests on the fitted dose curve; in most records, active means well fitted curve in the direction sought with a large enough effect; inconclusive means small, poorly fitted or top-dose-only effect, or another doubt; inactive means no such curve, though single readings can be large; an effect the other way counts as inactive or inconclusive.
# Columns and labels:
# [1] = tested on: Zika virus NS2B-NS3 protease; assay: Primary screen GU AMC qHTS for Zika virus inhibitors (AID 1347154); further: nearly all actives have a fitted effect of over 70% in size; further: potency means the concentration at half of the fitted maximal effect
# In short: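 Unlinked Zika NS2B hydrophilic domain–NS3 protease complex at 25 nM in 10 mM Tris-HCl pH 8.0, 0.01% Tween 20, with an AMC peptide substrate. Fluorescence change (340/450 nm) over 15 min at room temperature, normalized to controls, fitted to 4-parameter Hill.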
# [2] = qHTS to identify inhibitors of the type 1 interferon - major histocompatibility complex class I in skeletal muscle: primary screen against the NCATS Mechanism Interrogation Plate v5.0 (MIPE) Libary (AID 1347411); further: nearly all actives have a fitted effect of over 65% in size
# In short: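 Immortalized human C25cl48 myoblasts with HiBit knocked into endogenous HLA-B*08:01 were stimulated with 4.0 ng/ml IFN-beta and exposed to compounds (11-point 1:3 titration, top 46 uM final) for 24 hrs at 37 C; HiBiT lytic luminescence measured.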
# [3] = molecular target: Lysine-specific demethylase 5B (Homo sapiens) (UniProt Q9UGL1); assay: Optimization screen for KDM5B Histone Demethylases FDH coupled qHTS against the LOPAC library (AID 1347166)
# Chain of Lysine-specific demethylase 5B (Homo sapiens) (Q9UGL1 whole entry, looked up): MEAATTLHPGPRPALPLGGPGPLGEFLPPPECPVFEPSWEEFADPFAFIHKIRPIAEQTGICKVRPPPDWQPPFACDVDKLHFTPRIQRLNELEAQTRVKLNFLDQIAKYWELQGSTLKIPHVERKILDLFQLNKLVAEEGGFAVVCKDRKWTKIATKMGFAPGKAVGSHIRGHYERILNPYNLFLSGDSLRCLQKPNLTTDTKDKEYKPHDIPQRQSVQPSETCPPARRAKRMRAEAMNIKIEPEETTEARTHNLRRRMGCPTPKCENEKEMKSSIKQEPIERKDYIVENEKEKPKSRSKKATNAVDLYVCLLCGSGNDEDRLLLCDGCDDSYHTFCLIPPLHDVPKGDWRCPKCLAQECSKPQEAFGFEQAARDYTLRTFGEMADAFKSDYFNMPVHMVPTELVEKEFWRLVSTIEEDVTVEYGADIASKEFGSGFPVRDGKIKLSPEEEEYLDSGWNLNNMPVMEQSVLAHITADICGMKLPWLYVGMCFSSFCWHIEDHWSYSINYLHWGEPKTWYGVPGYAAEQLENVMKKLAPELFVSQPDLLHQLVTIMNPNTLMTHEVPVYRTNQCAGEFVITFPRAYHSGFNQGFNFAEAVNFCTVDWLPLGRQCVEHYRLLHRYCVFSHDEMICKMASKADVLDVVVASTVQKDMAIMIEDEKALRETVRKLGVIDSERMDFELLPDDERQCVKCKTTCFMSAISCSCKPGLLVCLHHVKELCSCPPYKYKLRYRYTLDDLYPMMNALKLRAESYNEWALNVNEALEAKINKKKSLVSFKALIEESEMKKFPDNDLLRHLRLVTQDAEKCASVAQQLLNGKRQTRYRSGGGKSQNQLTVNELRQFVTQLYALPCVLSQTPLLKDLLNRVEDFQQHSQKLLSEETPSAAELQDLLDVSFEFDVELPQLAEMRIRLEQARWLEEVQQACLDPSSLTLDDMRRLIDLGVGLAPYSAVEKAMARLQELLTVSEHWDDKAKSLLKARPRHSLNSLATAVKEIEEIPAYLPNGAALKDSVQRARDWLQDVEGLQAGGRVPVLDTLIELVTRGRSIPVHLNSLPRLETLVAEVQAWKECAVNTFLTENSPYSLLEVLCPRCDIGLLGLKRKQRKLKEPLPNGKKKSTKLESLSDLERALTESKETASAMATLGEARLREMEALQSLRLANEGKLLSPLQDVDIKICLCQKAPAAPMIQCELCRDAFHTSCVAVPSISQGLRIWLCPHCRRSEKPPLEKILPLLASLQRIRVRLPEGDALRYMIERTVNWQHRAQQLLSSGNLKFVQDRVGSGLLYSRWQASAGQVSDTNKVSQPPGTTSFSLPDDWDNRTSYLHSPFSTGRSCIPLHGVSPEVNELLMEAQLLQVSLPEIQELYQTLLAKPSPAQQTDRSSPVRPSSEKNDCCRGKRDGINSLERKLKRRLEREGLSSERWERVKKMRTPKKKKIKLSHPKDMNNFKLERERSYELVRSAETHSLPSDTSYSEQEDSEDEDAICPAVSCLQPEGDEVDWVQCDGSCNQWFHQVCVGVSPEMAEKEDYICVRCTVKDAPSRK
# In short: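 KDM5BDeltaAP (200nM final) preincubated 10 min with compound, then 12.5uM H3K4Me3, 25uM a-ketoglutarate, ascorbate, Fe(II), NAD+ and FDH added; 50mM HEPES pH 7.5, 0.01% Tween-20. NADH fluorescence (340/450 nm) change over 30 min, room temperature.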
# [4] = qHTS to identify inhibitors of the type 1 interferon - major histocompatibility complex class I in skeletal muscle: primary screen against the NCATS Pharmaceutical Collection (AID 1347407);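 further: luminescence of HiBiT knocked into endogenous HLA-B as interferon-induced MHC class I level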
# In short: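 A qHTS format is used: 8-point, 1:5 compound series with 46 uM top final concentration, applied alongside 4 ng/ml IFN-beta to HLA-B*08:01-HiBiT knock-in myoblasts. Luminescence is measured after 24 h treatment.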
# [5] = qHTS for inhibitors of adenylyl cyclases using a fission yeast platform: a pilot screen against the NCATS LOPAC library (AID 1347410)
# In short: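 Inhibition of GNAS-stimulated AC9 activity in S. pombe was inferred from derepression of a PKA-repressed fbp1-GFP reporter, measured as cytometric fluorescence after 18 h at 30C with compounds at up to 57 µM.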
# [6] = molecular target: Protein phosphatase 1D (Homo sapiens) (UniProt O15297); assay: RapidFire Mass Spectrometry qHTS Assay for Modulators of WT P53-Induced Phosphatase 1 (WIP1) (AID 1347424);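 further: amount of dephosphorylated VEPPL-S-QETFS peptide product formed by WIP1; series mostly up to about 63 µM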
# Chain of Protein phosphatase 1D (Homo sapiens) (O15297 whole entry, looked up): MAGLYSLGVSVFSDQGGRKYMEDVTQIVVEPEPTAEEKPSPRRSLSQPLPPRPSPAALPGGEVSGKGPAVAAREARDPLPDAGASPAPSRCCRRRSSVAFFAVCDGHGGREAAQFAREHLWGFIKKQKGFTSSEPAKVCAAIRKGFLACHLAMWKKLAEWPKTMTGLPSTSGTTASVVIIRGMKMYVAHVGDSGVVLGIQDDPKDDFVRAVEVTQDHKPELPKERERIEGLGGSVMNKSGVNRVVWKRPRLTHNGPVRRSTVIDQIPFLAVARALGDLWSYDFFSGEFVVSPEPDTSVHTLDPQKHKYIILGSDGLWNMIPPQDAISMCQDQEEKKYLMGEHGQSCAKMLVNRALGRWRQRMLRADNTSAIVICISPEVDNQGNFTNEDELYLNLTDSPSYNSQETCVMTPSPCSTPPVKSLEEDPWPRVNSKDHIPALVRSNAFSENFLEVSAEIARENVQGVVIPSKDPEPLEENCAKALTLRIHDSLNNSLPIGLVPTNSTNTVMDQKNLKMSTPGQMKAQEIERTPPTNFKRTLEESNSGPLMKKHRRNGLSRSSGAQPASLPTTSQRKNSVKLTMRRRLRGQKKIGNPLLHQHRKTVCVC
# In short: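 10 nM WIP1 preincubated with compounds 1 hr at room temperature in pH 7.5 Tris buffer with 30 mM MgCl2, 1 mM TCEP; 2 uM VEPPL-pS-QETFS phosphopeptide for 5 min, formic acid quench; dephosphorylated product quantified by RapidFire MS against labelled standard.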
# [7] = molecular target: Protein phosphatase 1D (Homo sapiens) (UniProt O15297); assay: Rhodamine-PBP qHTS Assay for Modulators of WT P53-Induced Phosphatase 1 (WIP1) (AID 1347425)
# In short: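 WIP1 (5 nM final) was preincubated with compound for 1 hour at room temperature. It then dephosphorylated 10 uM VEPPL-pS-QETFS peptide in Tris-HCl pH 7.5 with 30 mM MgCl2. Released Pi was detected by 10 uM Rh-PBP fluorescence (ex 525/em 598 nm) read at 1-min intervals for 11 min, as delta f1 - f0.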
# [8] = Validation qHTS assay for inhibitors of Activation Induced Cytidine Deaminase (AID): UDG Counterscreen signal (AID 1347427)
# In short: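 Counterscreen read of UDG activity (2 U/mL, 4/3x) in the FRET deamination format with AID (1 uM, 4/3x), DJC20/DJC23 substrates (250 nM, 4x), 4 h at room temperature. NaOH stop, fluorescence at 560 ex/665 em.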
# [9] = molecular target: Single-stranded DNA cytosine deaminase (Homo sapiens) (UniProt Q9GZX7); assay: Validation qHTS assay for inhibitors of Activation Induced Cytidine Deaminase (AID): AID signal (AID 1347429)
# Chain of Single-stranded DNA cytosine deaminase (Homo sapiens) (Q9GZX7 whole entry, looked up): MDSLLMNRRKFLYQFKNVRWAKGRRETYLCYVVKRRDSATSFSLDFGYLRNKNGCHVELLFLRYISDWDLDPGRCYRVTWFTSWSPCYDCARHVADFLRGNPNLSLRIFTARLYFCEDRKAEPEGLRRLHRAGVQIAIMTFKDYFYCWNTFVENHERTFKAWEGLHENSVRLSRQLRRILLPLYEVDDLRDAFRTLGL
# In short: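 AID and UDG were combined and compounds added at final up to 114 uM, then DJC20/DJC23 FRET substrate was added for 4 hr at room temperature. NaOH was then added for 30 min before fluorescence was read at 540/590 nm.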
# [10] = qHTS to identify inhibitors of the type 1 interferon - major histocompatibility complex class I in skeletal muscle: primary screen against the NCATS LOPAC collection (AID 1347405);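 further: lytic HiBiT luminescence reporting HLA-B protein level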
# In short: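 Immortalized human C25cl48 myoblasts with HiBiT knocked into endogenous HLA-B*08:01 were stimulated with 4.0 ng/ml IFN-beta and given compounds in a 7-point, 1:4.3 titration from 46 uM final; after 24 hrs, lytic HiBiT luminescence was read.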
compound,measurement,setting,value
CCCCCCCc1ccc(CCc2cccc(O)c2C(=O)O)cc1,Potency,[1],8.57 µM (active)
same,Potency,[2],inactive
OC(CN1CCC(Cc2ccc(F)cc2)CC1)c1ccc(Cl)cc1 (stereo unspecified),Potency,[1],inactive
same,outcome,[3],inactive
same,outcome,[4],inactive
same,outcome,[5],inactive
same,Potency,[6],inactive
same,outcome,[7],inactive
same,outcome,[8],inactive
same,Potency,[9],inactive
O=C(O)CCc1ccc(NCc2cccc(Oc3ccccc3)c2)cc1,Potency,[1],inactive
same,Potency,[10],inactive
same,outcome,[5],inactive
same,Potency,[2],inactive
NNCCc1ccccc1,Potency,[1],inactive
same,Potency,[10],inactive
same,outcome,[4],inactive
same,outcome,[5],inactive
same,Potency,[2],inactive
same,Potency,[6],inactive
same,outcome,[7],inactive
same,Potency,[9],inactive
Cc1cc(-c2ccc(CC(=O)Nc3ccc(-c4cccnc4)cc3)cc2)ccn1,Potency,[1],inactive
same,Potency,[2],inactive
CCN(c1ccccc1)c1cc(NC)[n+](C)c(C)n1,Potency,[1],inactive
same,Potency,[2],inactive
